# Screens as filed in PubChem.
# RecA splice inh: blocks M. tuberculosis RecA intein splicing; 290,000 tested, 0.75% active; P9WHJ3; inhibition, % (concentration not given with the values); cell-free RecA intein splicing, fluorescence; in the data active means inhibition above about 30%; inconclusive means no clear call, values can overlap the other calls;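 further: 0% = vehicle wells and 100% = reference inhibitor control wells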
# Rv3671c protease: inhibitors of M. tuberculosis serine protease Rv3671c; P9WHR9; inhibition, % at 5.96 µM; 320,000 tested, 0.048% active; AID 2606; in the data active means inhibition above about 38%;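 further: extracellular domain of Rv3671c used as enzyme; 0% = enzyme with DMSO and 100% = no enzyme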
# Mtb FBA inh: inhibitors of M. tuberculosis fructose-bisphosphate aldolase | P9WQA3 | purified M. tuberculosis FBA, fluorescence read-out | inhibition, % at 1 µM | 360,000 tested, 2.3% active; in the data active means inhibition above about 27%;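 further: 0% = vehicle and 100% = reference inhibitor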
# Target sequence (P9WQA3 whole entry, looked up): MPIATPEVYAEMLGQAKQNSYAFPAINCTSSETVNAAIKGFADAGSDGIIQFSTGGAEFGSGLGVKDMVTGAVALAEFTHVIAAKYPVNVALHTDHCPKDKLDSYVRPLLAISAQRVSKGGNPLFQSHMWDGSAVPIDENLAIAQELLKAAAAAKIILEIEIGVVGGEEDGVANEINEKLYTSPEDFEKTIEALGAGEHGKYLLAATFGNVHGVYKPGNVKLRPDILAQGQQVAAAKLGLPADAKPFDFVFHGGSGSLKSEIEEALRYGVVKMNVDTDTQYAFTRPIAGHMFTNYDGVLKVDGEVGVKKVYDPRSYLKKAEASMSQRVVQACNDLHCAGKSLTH
# GDH-TPI inh: counter-screen for M. tuberculosis FBA inhibitors: GDH-TPI coupled enzymes. GDH-TPI coupled enzyme counterscreen, NADH absorbance. 360,000 tested, 1.2% active. inhibition, % at 4.8 µM. AID 588335; in the data active means inhibition above about 30%;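 further: 0% = DMSO wells and 100% = wells lacking the enzyme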
# Mtb betalactam: beta-lactam sensitization of Mtb H37Rv. 330,000 tested, 0.27% active. inhibition, % at 25 µM. M. tuberculosis H37Rv growth with meropenem, percent inhibition; call rule not given here;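 further: growth measured after seven days incubation then overnight dye step; 0% = bacteria only wells and 100% = bacteria with antibiotic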
# Mtb UGM inh: blocks M. tuberculosis UGM enzyme; P9WIQ1; purified UGM, fluorescence polarization probe displacement; inhibition, % at 10 µM; 320,000 tested, 0.06% active; AID 504406; in the data active means inhibition above about 10%, passing the limit was not always enough; inconclusive means no clear call, values can overlap the other calls
# Starred values were filed as active, the others as inactive; ? = inconclusive; . = no result given; + = active, no number. In the library only some 4% were active in any assay of this set; here they are far more common.
SMILES,RecA splice inh,Rv3671c protease,Mtb FBA inh,GDH-TPI inh,Mtb betalactam,Mtb UGM inh
N#Cc1ccc(OCC(=O)OCC(=O)NC2CC2)cc1,.,8,1,-7,-1,-4
NC(=O)COc1ccc(/C=N\NC(=O)CC(=O)NCCc2ccccc2)cc1,1,-7,4,5,1,2
COc1ccc(C(=O)/C=C/NCc2ccc(F)cc2)cc1OC,2,0,-1,34*,-8,1
CCOC(=O)C1=C(COC(=O)COc2ccc(C#N)cc2)NC(=O)NC1C (stereo not drawn),-1,-1,-1,-1,-13,-1
CCOC(=O)c1nc2nc(-c3cccs3)cc(C(F)(F)F)n2n1,-3,4,114*,18,0,5
CCCNC(=O)C1(C)CCCN(C(=O)CN2C(=O)c3ccccc3C2=O)C1 (stereo not drawn),.,.,1,1,.,.
COc1ccc(NC(=O)NC2(C(=O)N3CCN(C)CC3)CCCCC2)cc1,1,5,-2,2,2,1
O=C(COC(=O)C1CC1)NC(=O)c1ccccc1,.,2,-2,9,6,4
O=C(Nc1ccccc1C(=O)N/N=C/c1ccc(F)cc1)c1ccccc1Br,1,-15,1,5,8,-3
Cc1ccc(S(=O)ONc2cccc(NOS(=O)c3ccc(C)cc3)c2)cc1 (stereo not drawn),.,.,0,9,.,.
COc1ccc(/C=C2\SC(=O)N(CCn3cnnn3)C2=O)cc1,0,-6,-2,38*,-7,1
CN1CCN(C(=O)C2CCC(=O)N(Cc3cccc(C(F)(F)F)c3)C2)CC1 (stereo not drawn),0,8,0,-4,4,-1
CCOc1cc(/C=N/Nc2nc(N3CCCC3)nc(N3CCCC3)n2)ccc1O,-1,9,1,36*,-2,1
Cc1ccc(NC(=O)/C(C#N)=C/c2ccc(C)s2)c(C)c1,-1,-20,3,25,0,13*
CC(C)(C)c1cc[n+](-c2[nH]c(=O)sc2/C=N/NC([S-])=Nc2ccccc2)cc1,-6,9,-8,37*,2,18*
CC(=NC1CC1)C1=C(O)c2ccccc2C1=O,8,-1,0,38*,-6,-2
CN(C)c1ccc(C(=O)OCC(=O)c2ccc[nH]2)cc1,.,-3,1,31*,3,5
O=C(c1nc2nc(-c3cccs3)cc(C(F)(F)F)n2n1)N1CCN(Cc2ccccc2)CC1,-10,6,145*,22,-6,-2
CC(C)C1Oc2cc3oc(=O)ccc3cc2C1=O (stereo not drawn),0,4,115*,16,-9,1
CCN(CC)c1ccc2c(O)cc(=O)oc2c1,-2,13,22,23,-3,0
COC(=O)/C=C/C1=CN(Cc2ccccc2)CCC1=O,.,3,-2,61*,6,-1
N#CC1=C2Sc3ccccc3N2CCCC1=O,0,-15,-2,34*,1,1
COC1C(OC(=O)/C=C/C=C/C=C/C=C/C(=O)O)CCC2(CO2)C1C1(C)OC1CC=C(C)C (stereo not drawn) (tested in a mixture with another compound),.,.,-1,64*,.,.
CCC12CCCN3CCC4(C(=C(C(=O)OC)C1)Nc1ccccc14)C32 (stereo not drawn),2,.,4,33*,.,.
CCOC(=O)c1ccc(-c2ccc3ncnc(NCc4csc(C)n4)c3c2)o1,.,.,+,37*,.,.
SMILES,RecA splice inh,Rv3671c protease,Mtb FBA inh,GDH-TPI inh,Mtb betalactam,Mtb UGM inh
CCc1cccc2sc(N3CCN(C(=O)c4ccc([N+](=O)[O-])o4)CC3)nc12,-2,-7,-2,6,100,0
N#C/C(=C/c1ccccc1)C(=O)NCc1ccccc1,3,7,2,4,3,1
Cc1ccc(NC(=O)CCNC(=O)c2ccc(Cl)cc2)nc1,-1,-7,3,0,-5,0
Cc1ccc(Cn2ncc(Cl)c(Cl)c2=O)cc1,38*,4,2,-6,56,0
Cc1cc(OCC(=O)NCC2CCC(C(=O)O)CC2)c2c(C)c(C)c(=O)oc2c1 (stereo not drawn),5,5,21,6,-2,-3
O=C(NC(CO)(CO)CO)[C@@H]1CCCN1S(=O)(=O)c1cccc2cccnc12,.,-2,0,7,0,1
CCOC(=O)C(CC(=O)O)=C(c1ccccc1)c1ccccc1,-1,6,1,-8,2,2
O=c1oc2ccc(Cl)cc2nc1/C=C(\O)c1ccco1,-2,1,-2,37*,99,-1
Cc1ccc(S(=O)(=O)N2CCN(S(=O)(=O)N3CCCCC3)CC2)cc1,-3,9,1,-9,-3,-4
COc1ccc(N(C(=O)c2cnccn2)C(C(=O)NC2CCCCC2)c2ccccc2)cc1 (stereo not drawn),-1,3,3,5,7,2
Cc1ccc(S(=O)(=O)NN=Cc2c(O)ccc3ccccc23)cc1,.,.,1,21,.,.
COc1cc(/C=C/C(=O)Nc2ccc3nc4n(c(=O)c3c2)CCCC4)cc(OC)c1OC,-1,-6,-3,38*,-3,2
COc1ccc(-c2cn3cccnc3n2)cc1NC(=O)c1cccs1,1,-3,18,19,28,-5
COc1cccc(CNS(=O)(=O)c2c(C)nc3scc(C)n3c2=O)c1,0,-1,18,21,4,2
N#C/C(=N\Nc1ccccc1)C(N)=S,7,15,-7,31*,34,1
Cc1cc(=O)oc2c(CN3CCN(CCO)CC3)c(O)ccc12,-41,-8,+,11,2,1
Cc1c(C)c2c(OCC(=O)Nc3ccc(CCO)cc3)cc3c(c2oc1=O)CCC(C)(C)O3,1,-56,+,24,-3,0
O=c1oc2ccccc2cc1-c1nc2c(s1)CCCC2,-46,-7,139*,13,.,1
CCCCN(C(=O)c1ccc(Br)o1)C1CCS(=O)(=O)C1 (stereo not drawn),1,9,-1,1,1,2
COc1ccc(/C=N/Nc2ncnc3scc(-c4ccccc4)c23)cc1OC,-3,5,3,48*,-1,-6
COc1ccc(-c2cn3cccnc3n2)cc1NS(=O)(=O)c1ccccc1,-4,-6,15,14,5,-1
CC(=O)Nc1ccc(-c2ccnc3c2CC(C)(C(=O)Nc2cccc(OC(F)(F)F)c2)O3)cc1 (stereo not drawn),.,.,3,10,.,.
COc1ccc(/C=N/NC(=O)c2cc3c(OC)ccc(OC)c3[nH]2)cc1O,-1,19,-3,43*,6,-1
CNC(=O)N(O)C1N(/N=C/c2ccccc2O)C(=S)SC1(C)C (stereo not drawn),-9,6,0,36*,-2,2
